# High-throughput results (PubChem BioAssay)
# An excerpt weighted towards active compounds, which were near 3.4% of everything screened.
# TEAD-YAP inh: TEAD-YAP interaction inhibition. HEK-TIYL cells, TEAD-Gal4/YAP UAS-luciferase luminescence. inhibition, % at 9.12 µM. 640,000 tested, 1.4% active; in the data active = inhibition above about 32%
# MITF inh: human MITF inhibition, primary screen; O75030; AlphaScreen MITF homodimerization, bead proximity signal; inhibition, % at 2.6 µM; 650,000 tested, 0.91% active; in the data active = inhibition above about 50%
# FBW7 act: activators of human E3 ligase FBW7; Q969H0; AlphaScreen FBW7–phospho-cyclin E peptide binding, activator screen; normalized activity (activation), % at 26.1 µM; 650,000 tested, 0.13% active; AID 1259310; in the data active = normalized activity above about 1.9%;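 also: purified mutant Fbw7 with reduced substrate affinity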
# Target sequence (Q969H0 whole entry, looked up): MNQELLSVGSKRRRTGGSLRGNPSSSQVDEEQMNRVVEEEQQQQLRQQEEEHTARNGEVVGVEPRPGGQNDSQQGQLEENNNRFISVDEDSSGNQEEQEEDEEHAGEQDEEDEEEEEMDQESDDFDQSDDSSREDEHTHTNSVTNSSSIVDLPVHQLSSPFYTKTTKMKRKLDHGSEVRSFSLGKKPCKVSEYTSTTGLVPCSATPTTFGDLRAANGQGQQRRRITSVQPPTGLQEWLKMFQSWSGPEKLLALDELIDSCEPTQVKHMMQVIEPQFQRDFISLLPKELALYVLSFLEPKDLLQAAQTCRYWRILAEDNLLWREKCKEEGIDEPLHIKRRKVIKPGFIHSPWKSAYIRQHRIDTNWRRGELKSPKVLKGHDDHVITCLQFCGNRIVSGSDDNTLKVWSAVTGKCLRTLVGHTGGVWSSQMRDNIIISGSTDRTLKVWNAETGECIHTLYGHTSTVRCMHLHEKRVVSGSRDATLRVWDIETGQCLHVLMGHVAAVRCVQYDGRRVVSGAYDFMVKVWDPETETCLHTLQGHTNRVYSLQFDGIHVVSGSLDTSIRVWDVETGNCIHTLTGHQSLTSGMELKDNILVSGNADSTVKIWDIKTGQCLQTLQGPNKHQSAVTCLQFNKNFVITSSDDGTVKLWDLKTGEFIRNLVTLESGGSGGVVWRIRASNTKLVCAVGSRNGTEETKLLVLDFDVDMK
# GPR151 activ: activates the human receptor GPR151; Q8TDV0; PathHunter beta-arrestin GPR151 cells, luminescence; activation, % at 11.2 µM; 650,000 tested, 1% active; AID 1508602; in the data active = activation above about 4.9%
# Numbers stand for hits; 0 = inactive; - = no result given.
SMILES,TEAD-YAP inh,MITF inh,FBW7 act,GPR151 activ
CCc1nnc(NC(=O)CSc2nnc3c(C)cc4ccccc4n23)s1,0,0,0,0
CC(C)C[C@@H](NC(=O)[C@H](Cc1ccccc1)NC(=O)c1cnccn1)B(O)O,62,0,0,0
COc1cc(-c2cn[nH]c2)cc2c(=O)[nH]c([C@H](N)Cc3cccc(F)c3)nc12,71.6,0,0,0
O=C(NCCc1ccco1)C(=O)NCC1CCCN1S(=O)(=O)c1ccccc1 (stereo unspecified),32,0,0,0
Cc1ccc(C)c(/C=N/Nc2nc(C)cc(=O)[nH]2)c1,0,0,0,0
COc1ccc(O)c(C(=O)CC(=O)c2ccccc2)c1,55.4,0,0,0
CC(C)(C)c1ccc(OCCSc2nc3ccccc3n2CC(N)=O)cc1,48.0,0,0,0
CC(=O)N1CCN(Cc2ccc3c(c2)CN(Cc2ccc(Cl)cc2)CCO3)CC1,47.2,0,0,0
CCOc1ccc(NC(=O)c2ccc(F)c(S(=O)(=O)N(CC)Cc3ccccc3)c2)cc1,62,0,0,0
Cc1ccc(/C=C2/SC(=S)N(CN3CCOCC3)C2=O)o1,0,78,0,0
CCCNc1nc(Nc2ccccc2)nc2c1ncn2-c1ccsc1,55,0,0,0
COc1cc([N+](=O)[O-])ccc1N/C=C/C(=O)c1cccs1,80,0,0,0
CCc1ccc(C(=O)Nc2ccc(Br)cn2)cc1,38.1,0,0,0
O=C(Nc1nnc(SCc2cccc(C(F)(F)F)c2)s1)C1CC1,0,0,0,0
CC(C(=O)Nc1ccc(F)c(F)c1F)n1ncc(Cl)c(Cl)c1=O (stereo unspecified),0,0,0,0
O=C(CN1CCOCC1)Nc1sc2c(c1C(=O)c1ccccc1)CCCC2,0,0,0,0
CCN(C(=O)c1ccc(F)cc1)c1ccccc1,0,0,0,0
c1cn(Cc2ccc(Nc3nccc(-c4cncc(N5CCOCC5)c4)n3)cc2)cn1,68,0,0,0
CCOC(=O)/C(C#N)=C\c1ccc(OCC)cc1,0,0,0,0
Cn1nc2c(c1NC(=O)C1CCCN(S(=O)(=O)c3ccc(Cl)s3)C1)CCC2 (stereo unspecified),33,0,0,0
Cc1ccc(-c2cc(C(=O)NN)c3ccccc3n2)cc1,0,0,0,0
CC(Nc1ccccc1C(N)=O)C(=O)Nc1cc(Cl)c(Cl)cc1Cl (stereo unspecified),0,0,0,0
CN(Cc1ccccc1)c1ccnc2c(-c3cccnc3)cnn12,0,0,0,0
CC1(C)CC(=O)C=C(NNC(=O)Cc2ccccc2)C1,0,0,0,0
c1ccc2[nH]c(CNc3nc(N4CCOCC4)nc4c3ncn4C3CCCCC3)nc2c1,74,0,0,0
SMILES,TEAD-YAP inh,MITF inh,FBW7 act,GPR151 activ
O=C1OC(OC(=O)c2ccccc2)C(Nc2cccc(O)c2)=C1Cl (stereo unspecified),0,0,2.4,0
Oc1c(C(c2ccccc2)N2CCOCC2)ccc2cccnc12 (stereo unspecified),87,0,0,0
CCCCN(C)c1nnc(NC(=O)NCc2ccccc2)s1,58,0,0,0
O=c1oc2ccccc2cc1-c1cn2ccccc2n1,75,0,0,0
Cc1cccnc1C1(O)CCN(C(=O)NCc2ccccc2)CC1,0,0,0,0
CC(=O)NC(Nc1nnc(-c2ccc(C)cc2)s1)C(Cl)(Cl)Cl (stereo unspecified),49,0,0,0
CCOC(=O)C1(CC2CC2)CCN(S(=O)(=O)c2cc(Cl)ccc2OC)CC1,0,0,0,0
COc1ccc(N/C=C/C(=O)c2cc(OC)c(OC)c(OC)c2)cc1,42.0,0,0,0
CCC1CCC2(CC1)SCC(=O)N2c1ccccc1 (stereo unspecified),0,0,0,0
C/C(=N\OCc1nc2c3c4c(sc3ncn2n1)C(C)(C)NC(C)(C)C4)c1ccccc1,0,0,0,0
COC(=O)CN(c1cc(C)ccc1OC)S(C)(=O)=O,0,0,0,0
COc1ccc(CCNC(=O)c2sc3ncnc(N(C)c4ccccc4)c3c2C)cc1OC,0,0,0,0
N/C(=N\OC(=O)c1ccccc1Br)c1ccccn1,66,0,0,0
OCCCNc1ccc2ncc(-c3ccc(OC(F)(F)F)cc3)n2n1,0,0,0,0
CC(=O)OC[C@H]1O[C@H](C#Cc2ccc(C(C)(C)C)cc2)C=C[C@@H]1OC(C)=O,-,0,0,0
O=C(NCCNC(=O)c1ccccc1Br)c1ccccc1Br,0,0,0,0
Cc1ccc2ccc(C(Nc3ccccn3)c3ccc(N(C)C)cc3)c(O)c2n1 (stereo unspecified),0,0,0,0
CCCNc1nc(Nc2cc(OC)c(OC)c(OC)c2)nc2c1ncn2-c1ccsc1,0,0,0,0
COCc1c(C(=O)N/N=C/c2cc(Cl)ccc2O)nnn1-c1nonc1N,60.9,0,0,0
COc1cc(-c2cnc3c(NCc4cccs4)nccn23)cc(OC)c1OC,38,0,1.9,0
c1ccc(-c2ccc(N3CCCCCC3)nn2)cc1,93,0,0,0
COc1ccc(CN2CCCN(C)CC2)c(C)c1C,0,0,0,0
O=C(CC1C(=O)NCCN1Cc1ccc(F)c(F)c1)NCCN1CCOC1=O (stereo unspecified),0,0,0,0
C[C@@H](Cn1nnc2ccccc21)NC(=O)CCc1ccccc1,0,0,0,0
Cc1c(C(=O)Nc2cccc(F)c2)nnn1-c1ccccc1F,43,0,0,0
SMILES,TEAD-YAP inh,MITF inh,FBW7 act,GPR151 activ
Cc1ncc(-c2ccc(F)cc2)c(C2CCCN(C(=O)c3cnn(-c4ccccc4)c3)C2)n1 (stereo unspecified),0,0,0,0
Cc1cccc(OCc2nc3ccc(-c4ccnc(N)n4)cc3[nH]2)c1,57,0,0,0
O=c1oc2c(ccc3c(O)cccc32)c2c1CCCC2,45.3,0,0,0
Cc1c2oc3c(C)ccc(C(=O)C4CCCCO4)c3nc-2c(C(=O)C2CCCCO2)c(N)c1=O (stereo unspecified),96,0,0,0
O=[N+]([O-])c1ccc2nc(CCCc3nc4ccc([N+](=O)[O-])cc4[nH]3)[nH]c2c1,0,0,0,0
CS(=O)(=O)N1CCN(Cc2ccco2)CC1,0,0,0,0
O=C(O)c1cc(N2C(=O)/C(=C\c3ccco3)SC2=S)ccc1O,0,81,0,0
Fc1ccccc1CN1CCN(c2ccccn2)CC1,0,0,0,0
COc1cccc(NC(=O)c2cnc(N3CCN(c4ccccn4)CC3)c3ccccc23)c1,61.7,0,0,0
COc1ccc(OC)c(-n2c(C)cc(/C=C3/C(=N)N4C=C(C)SC4=NC3=O)c2C)c1,47.1,0,0,0
COC(=O)C1=C(C)NC2=C(C(=O)CC(c3cccs3)C2)C1c1cc(OC)c(Br)cc1OC (stereo unspecified),60,0,0,0
Cc1nc(SCC2=C(C(=O)OC(C)C)C(c3ccc(F)cc3)C(C#N)=C(N)O2)c(C#N)c(C)c1C (stereo unspecified),0,0,0,0
Cc1ccc(/C=N/NC(=O)CNC(=O)c2ccccc2Br)cc1,47,0,0,0
